Compound activity deposited in PubChem by DiRusso Lab, Biochemistry Department, University of Nebraska.
The sample as a whole holds a higher share of hits than the screen did.
Algae TAG accum: inducers of TAG accumulation in Chlamydomonas, primary screen, qHTS, Chlamydomonas reinhardtii; Nile Red fluorescence, 72 h; calls only at 10 µM (by protocol); 44,000 compounds, 0.84% hits; AID 1159537, 2015; call rule not given here;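 further: hits raise Nile Red signal meaning more stored TAG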
Each line names hits and unclear results; the compound was inactive in the other large screens.

c1ccc(CN2CCN(c3ccccc3)CC2)cc1	none
CCOc1cc(CN(C)CCc2ccc(OC)c(OC)c2)ccc1OC	none
N/C(=N/[N+](=O)[O-])N1CCN(C(=O)c2cccc([N+](=O)[O-])c2)CC1	none
O=C(COc1ccccc1)N1CCN(Cc2ccccc2F)CC1	none
O=[N+]([O-])c1ccc(CNCCc2ccc3c(c2)OCO3)cc1	none
Cc1ccccc1N1CCN(Cc2ccc(Cl)cc2)CC1	none
CN1CCN(Cc2c(F)cccc2F)CC1	none
CN1CCN(c2cc(N3CCCC3)ccc2[N+](=O)[O-])CC1	none
C(#CCN1CCCCC1)COc1ccccc1	Algae TAG accum active
CN(C)c1ccc(CN2CCN(Cc3ccccc3)CC2)cc1	none
OCCN1CCN(Cc2ccccc2)CC1	none
Cc1ccc(CN2CCN(c3ccc(F)cc3)CC2)cc1	Algae TAG accum active
O=[N+]([O-])c1ccc(CN2CCN(c3ccccc3)CC2)cc1	Algae TAG accum active
OCC(Cc1cnc[nH]1)NCc1ccccc1 (stereo unspecified)	none
OC1CCN(CCc2ccccc2)CC1	none
COc1ccc(CCN(C)Cc2ccccn2)cc1OC	none
Cc1ccc(-c2nc3ccccc3c(=O)n2-c2cccc([N+](=O)[O-])c2)cc1	none
C(#CCN1CCOCC1)COc1ccccc1	none
Cc1ccc(N2CCN(CCc3ccccc3)CC2)cc1	Algae TAG accum active
COc1ccccc1N1CCN(Cc2ccc(Cl)cc2)CC1	Algae TAG accum active
CCc1ccc(CN2CCN(C)CC2)cc1	none
O=[N+]([O-])c1ccc(CN2CCN(c3ccc(Cl)cc3)CC2)cc1	none
c1ccc2c(CN3CCCCCCC3)c[nH]c2c1	none
Fc1ccccc1N1CCN(Cc2ccc(Cl)cc2)CC1	none
Cc1cccc(N2CCN(CCc3ccccc3)CC2)c1C	none
CN1CCN(Cc2c(Cl)cccc2Cl)CC1	none
CN(CCc1ccccc1)Cc1cccc(O)c1	none
CN(C)c1ccc(CN2CCN(c3ccccc3Cl)CC2)cc1	none
CN1CCN(Cc2cc(F)ccc2F)CC1	none
CN(C)c1ccc(CN2CCN(c3ccc(F)cc3)CC2)cc1	none
Fc1ccc(N2CCN(Cc3ccccc3)CC2)cc1	Algae TAG accum active
COc1ccc(CCN(C)Cc2ccc(C)o2)cc1OC	none
O=[N+]([O-])c1ccc(N2CCN(Cc3ccc(Cl)cc3)CC2)cc1	none
O=c1c2ccccc2nc(/C=C/c2cc(Br)ccc2O)n1-c1cccc([N+](=O)[O-])c1	none
Fc1ccc(F)c(CN2CCN(c3ccccc3F)CC2)c1	none
COc1ccccc1CNCCc1ccc(OC)c(OC)c1	none
Fc1ccc(CN2CCN(c3ccccc3Cl)CC2)cc1	Algae TAG accum active
CN1CCN(Cc2ccccc2)CC1	none
Cc1ccccc1N1CCN(Cc2ccc([N+](=O)[O-])cc2)CC1	Algae TAG accum active
CCc1ccc(CN2CCN(c3ccccc3OC)CC2)cc1	none
CCOc1ccc(CN2CCN(c3cccc(Cl)c3)CC2)cc1	none
CCCCSc1nc2ccccc2c(=O)n1-c1ccc(C)cc1	none
Oc1ccc(CN2CCN(Cc3ccccc3)CC2)cc1	Algae TAG accum active
COc1cccc(CN2CCN(c3ccccc3F)CC2)c1	none
COc1ccc(CN2CCN(c3ccccc3C)CC2)cc1	none
CCc1ccc(CN2CCN(C(C)C)CC2)cc1	none
Fc1ccc(CN2CCN(c3ccccc3)CC2)cc1	none
CC1CCCC(N2CC(C)OC(C)C2)C1 (stereo unspecified)	none
COc1ccc(N2CCN(Cc3ccc([N+](=O)[O-])cc3)CC2)cc1	none
C#CCOc1ccccc1/C=C/[N+](=O)[O-]	none
OC1CCCN(CCc2ccccc2)C1 (stereo unspecified)	none
CCc1ccc(CN2CCN(CCO)CC2)cc1	Algae TAG accum active
COC(=O)Nc1cc(N/C(N)=N\[N+](=O)[O-])ccc1C	none
c1ccc(CN2CCN(C3CCCCC3)CC2)cc1	Algae TAG accum active
COc1ccc(OC)c(CNCCc2cccc(F)c2)c1	none
COc1ccc(CN2CCN(c3cccc(OC)c3)CC2)cc1	none
CC(C)c1ccc(CN2CCN(C)CC2)cc1	Algae TAG accum active
O=[N+]([O-])c1ccc(CNCCc2cccc(F)c2)cc1	none
O=Cc1cn(Cc2nc(-c3ccc(Br)cc3)no2)c2ccccc12	none
COc1ccccc1N1CCN(Cc2ccc(Br)cc2)CC1	none
CN1CCN(Cc2ccc(Cl)cc2)CC1	none
COc1ccc(CN2CCN(c3ccccc3)CC2)cc1	none
O=C1CC(=O)N(c2ccc(I)cc2)C(=O)N1	none
CC(C)NC(C)C(O)c1ccc2c(c1)CCCC2 (stereo unspecified)	none
Cc1ccccc1N1CCN(Cc2cccc([N+](=O)[O-])c2)CC1	none
Cc1ccc(C)c(N2CCN(Cc3cc(F)ccc3F)CC2)c1	none
CC(=O)Nc1ccc(S(=O)(=O)N2C[C@H]3C[C@H](C2)c2cccc(=O)n2C3)cc1	none
CN1CCN(c2ccccc2[N+](=O)[O-])CC1	none
COc1cccc(N2CCN(Cc3ccc([N+](=O)[O-])cc3)CC2)c1	Algae TAG accum active
CCC(C)N1CCN(Cc2ccccc2)CC1 (stereo unspecified)	none
COc1cc(Br)cc(CN2CCN(Cc3ccccc3)CC2)c1O	none
CCCCOc1ccc(CN2C[C@@H]3C[C@@H](C2)c2cccc(=O)n2C3)cc1	none
Cc1ccc(CN2CCN(c3ccc(Cl)cc3)CC2)cc1	none
CN1CCN(c2ccc([N+](=O)[O-])c(N3CCCCC3)c2)CC1	Algae TAG accum active
COc1ccc(OC)c(CNCCc2ccc([N+](=O)[O-])cc2)c1	Algae TAG accum active
